Compounds without any hit were thinned out: in the full panel of roughly 79,000, 15% have a hit. Cut-off read from the data, not from the text of the source: active = growth inhibition above about 70%; inactive = the rest.
Columns and labels:
[1] = NCI Yeast Anticancer Drug Screen. Data for the rad50 strain (AID 155);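 note: 0% = growth of vehicle-only cultures of the same strain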; conditions: S. cerevisiae rad50 strain growth inhibition; at 50.0 µM; stronger effect = higher value
In short: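 A DNA repair-deficient yeast mutant serves as the test organism; compound-induced growth inhibition is calculated against vehicle-treated cells.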

[2] = NCI Yeast Anticancer Drug Screen. Data for the mec2-1 strain (AID 157); conditions: S. cerevisiae mec2-1 strain, at 50.0 µM, stronger effect = higher value
In short: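 Growth inhibition is read against vehicle-treated controls after compound exposure of the mec2-1 yeast strain, which is defective in DNA damage repair or cell cycle control.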

[3] = NCI Yeast Anticancer Drug Screen. Data for the sgs1 mgt1 strain (AID 161);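 note: 0% = growth of cultures given vehicle only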; conditions: S. cerevisiae sgs1 mgt1 strain, at 50.0 µM, stronger effect = higher value
In short: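 Yeast cells carrying a defined DNA-repair defect were exposed to test compounds. Growth inhibition was measured relative to vehicle-treated controls.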

[4] = NCI Yeast Anticancer Drug Screen. Data for the cln2 rad14 strain (AID 165);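 note: 0% = growth equal to vehicle treated cultures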; conditions: S. cerevisiae cln2 rad14 strain, at 50.0 µM, stronger effect = higher value
In short: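 Growth inhibition, relative to vehicle-treated controls, is the read-out. The test organism is a yeast strain with defined genetic alterations, cln2 rad14.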

[5] = NCI Yeast Anticancer Drug Screen. Data for the bub3 strain (AID 167); conditions: S. cerevisiae bub3 mutant strain, at 50.0 µM, stronger effect = higher value
In short: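 Inhibition values come from growth of compound-treated mutant yeast normalised to vehicle-treated controls.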

[6] = NCI Yeast Anticancer Drug Screen. Data for the mlh1 rad18 strain (AID 175); conditions: S. cerevisiae mlh1 rad18 strain growth inhibition; at 50.0 µM; stronger effect = higher value
In short: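 Cells of a genetically altered yeast strain, deficient in DNA damage repair, were treated with compound. Their growth was then compared with that of vehicle-treated cultures to give inhibition.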

Measured: growth inhibition

Brc1ccc(N=C2NN=CC2(c2ccccc2)c2ccccc2)cc1
inactive: [1] 25.6% | [2] 1.75% | [3] 6.75% | [4] 4.85% | [5] 19.6% | [6] -1.15%

C/C(=N\N=C(/C)c1ccc(-c2ccccc2)cc1)c1ccc(-c2ccccc2)cc1
inactive: [1] 1.2% | [2] -27.8% | [3] 19.1% | [4] 2.2% | [5] 20.8% | [6] 13.3%

C[N+](C)(C)C(Cc1c[nH]c(=S)[nH]1)C(=O)O (stereo not given)
inactive: [1] -14.9% | [2] -44.4% | [3] -31.1% | [4] 9.45% | [5] -8.4% | [6] -20.4%

O=C(O)CC(O)(c1ccccc1C(=O)O)c1cccc2ccccc12 (stereo not given)
inactive: [1] -2.95% | [2] -4.05% | [3] 18.4% | [4] 25.2% | [5] -3.15% | [6] 22.3%

C/C(=N\NC(N)=O)c1ccc(Cl)c(-n2cccc2)c1
inactive: [1] 12.3% | [2] 3.65% | [3] 32.7% | [4] 14.3% | [5] 32.1% | [6] 31.2%

CC1(C(=O)O)C2CCC(C2)C1C(=O)O (stereo not given)
inactive: [1] 11.8% | [2] 5.8% | [3] -2.7% | [4] -46.1% | [5] 3.7% | [6] 3.35%

CCC(C)(C)c1ccc(OCCCCNC(=O)c2ccc3ccccc3c2O)c(C(C)(C)CC)c1
inactive: [1] -7.65% | [2] 2.05% | [3] -14.2% | [4] -37.1% | [5] -18.2% | [6] 3.15%

Oc1ccccc1-c1cc(-c2ccccc2)nc(NCCCCNc2nc(-c3ccccc3)cc(-c3ccccc3O)n2)n1
inactive: [1] -5.05% | [2] -3.95% | [3] -14.7% | [4] -21.8% | [5] -1.75% | [6] -2.65%

[N-]=[N+]=C1C(=O)NC(=O)N2C3OC(CO[C@@H]12)C(O)C3O (stereo not given in full)
inactive: [1] -24.2% | [2] -1.65% | [3] -16.2% | [4] 32.2% | [5] -8.2% | [6] -39%

COC(=O)c1ccccc1CC1Cc2ccc3c(c2C1)CCC3 (stereo not given)
inactive: [1] -0.8% | [2] 5.45% | [3] -1.65% | [4] -31.6% | [5] 2.55% | [6] 13.7%

C=C1C(=O)O[C@@H]2C3=C(C)C(=O)C=C[C@]3(C)CC[C@@H]12
inactive: [1] 5.3% | [2] 9.05% | [3] 8.55% | [4] 0.8% | [5] 6.6% | [6] -14.3%

COC(=O)/C(C#N)=C(C)/C=C/c1ccc(OC)cc1
inactive: [1] 22.6% | [2] 14% | [3] 8% | [4] -15.6% | [5] 18.6% | [6] 22.2%

COc1ccc(C(=O)COC(C)(C)C)cc1
inactive: [1] -8.55% | [2] -28.2% | [3] -20% | [4] -2.7% | [5] -16.9% | [6] -22.1%

Cc1ccc([N+](=O)[O-])cc1NC(=O)C(=O)Cc1occc(=O)c1O
inactive: [1] -12.6% | [2] -6% | [3] 0.65% | [4] -3.45% | [5] -8.85% | [6] -6.95%

C#CCOC(=O)C(N)CC(N)=O (stereo not given)
inactive: [1] -13.8% | [2] -21.9% | [3] -40.6% | [4] -11.8% | [5] -26.6% | [6] -17.2%

CCOC1CSc2ccccc2C(c2ccccc2)=N1 (stereo not given)
inactive: [1] 9.9% | [2] -1.4% | [3] 0.25% | [4] 10.6% | [5] 14.7% | [6] 6.75%

CCC(CC)C(=O)NC
inactive: [1] -4.25% | [2] -5.2% | [3] -3.5% | [4] 2.2% | [5] -0.85% | [6] -1.8%

CNC(=O)N(c1ccccc1)C1CCCCC1
inactive: [1] 15.8% | [2] 13.8% | [3] -2.5% | [4] -65.5% | [5] 9.8% | [6] 1.15%

OCC1OC(Nc2ccc(F)cc2)C(O)C1O (stereo not given)
inactive: [1] 2.95% | [2] -10.4% | [3] -1.3% | [4] 30.1% | [5] -13.2% | [6] 26.2%

O=C(O)COc1ccccc1/C=C1/SC(=S)N(c2ccccc2)C1=O
inactive: [1] -1.4% | [2] -10.8% | [3] -7.25% | [4] -41.5% | [5] 0.55% | [6] 1.1%

From PubChem BioAssay (NCI)
